Among all 360,000 compounds or so, about 9,100 (2.5%) were called active. About 4% were inconclusive and are not listed. Only a selection was taken, and actives are over-represented in it overall. Values without a mark were called inactive. No stated cut-off is given here; in the data, active means max response below about -50%; inconclusive means no clear call, values can overlap the other calls; inactive means above that.
These compounds were tested against D(3) dopamine receptor (Homo sapiens) (UniProt P35462) (assay: qHTS of D3 Dopamine Receptor Antagonist: qHTS). Details: D3R cells, DiscoveRx beta-arrestin luminescence, antagonist mode; stronger effect = lower value.
Procedure, shortened: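 Cells expressing the human receptor were seeded at 1500 cells/well, incubated overnight at 37 degrees C in 5% CO2, then exposed to library compounds with dopamine controls for 90 minutes at 37 degrees C before luminescent detection.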
On the % scale 0 is the no-effect control and ±100 the full control effect.

Chain of D(3) dopamine receptor (Homo sapiens) (P35462 whole entry, looked up): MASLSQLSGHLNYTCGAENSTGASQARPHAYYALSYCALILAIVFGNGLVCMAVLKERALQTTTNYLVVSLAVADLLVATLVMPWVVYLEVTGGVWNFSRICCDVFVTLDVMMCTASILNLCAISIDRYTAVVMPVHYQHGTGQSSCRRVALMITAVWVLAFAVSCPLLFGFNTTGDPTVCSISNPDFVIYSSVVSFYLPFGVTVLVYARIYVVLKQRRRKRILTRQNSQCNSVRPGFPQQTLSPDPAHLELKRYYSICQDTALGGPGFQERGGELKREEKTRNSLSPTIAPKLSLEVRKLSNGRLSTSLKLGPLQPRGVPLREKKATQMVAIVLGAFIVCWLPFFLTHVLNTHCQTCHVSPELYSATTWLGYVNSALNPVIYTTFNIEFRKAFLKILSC

| Compound | max response, negative = inhibition |
| --- | --- |
| COc1cc2c(cc1OC)C(C(C)C)=NC(C)(C)C2 | -19.9% |
| FC(F)(F)c1ccccc1Cc1c(-c2ccccc2)nc2c3ccccc3ccn12 | -14.4% |
| Cc1ccc(-c2nnc(SCC(=O)N/N=C/c3cccs3)n2-c2ccc(C)cc2)cc1 | 11.6% |
| COCC(C)NCc1cc(Br)ccc1OC (configuration not stated) | 13.9% |
| N#Cc1ccc(C(=O)Nc2nc(-c3cccs3)c(C(=O)C(F)(F)F)s2)cc1 | -58.8% (active) |
| Cc1[nH]c2ccccc2c1C(=O)c1cc([C@H](NC(=O)OC(C)(C)C)C(C)C)sc1N | 17.9% |
| CC1C(=O)N(Cc2cn(CC3CCCCC3)nn2)CCS(=O)(=O)N1Cc1ccc(-c2cccc(N(C)C)c2)cc1 (configuration not stated) | 0% |
| CN1OC[C@@H]2CN(C(=O)C(C)(C)C)[C@H](c3ccc(-n4ccnc4)cc3)C[C@@H]21 | 22.8% |
| CCCCCCN1CCN(C2CN(Cc3cn(Cc4ccc(F)cc4)nn3)S(=O)(=O)C2)CC1 (configuration not stated) | 3.43% |
| COc1ccc(-n2cc(CNC3CCOCC3)c(-c3cccc(F)c3)n2)cc1 | -0.354% |
| Cc1ccccc1NC(=O)Cc1nc(COC(=O)CNC(=O)c2ccc(Cl)cc2Cl)cs1 | -6.28% |
| CSc1ccc(CNC(=O)C2(C)CCCN2C)cc1 (configuration not stated) | 0% |
| CCCn1c(N)c(C(=O)CSc2nnc(Cc3cccs3)n2C2CC2)c(=O)[nH]c1=O | 31% |
| O=C(CN1CCCCC1)Nc1ccccc1C(=O)NC1CC1 | 18.3% |
| Cc1cc(C=O)c(C)n1-c1ccc(NC2CCCCC2)c([N+](=O)[O-])c1 | -55.1% (active) |
| COC(=O)c1ccc2nc(C3CCCCC3)c(Cc3cccc(F)c3)n2c1 | 10.5% |
| Cc1ccc(CN2CC(N3CCC(Cc4ccccc4)CC3)CS2(=O)=O)cc1 (configuration not stated) | 6.13% |
| CC(=O)c1ccc(NC(=O)Nc2ccc([N+](=O)[O-])cc2C)cc1 | -18.2% |
| COC(=O)[C@]12CCCCC=C1N(CCC1=CCCCC1)C(=O)[C@H](CC(=O)NCC1CCCCC1)C2 | 25.3% |
| CC(C)OCC(O)CN1CCN(C(c2ccccc2)c2ccccc2)CC1 (configuration not stated) | -50.4% (active) |
| COc1ccc(Nc2cc(=O)oc3ccccc23)cc1 | -15.7% |
| COCC1CCN(C(=O)C2CCC(=O)N(Cc3cccc(C(F)(F)F)c3)C2)CC1 (configuration not stated) | -5.12% |
